Where “and” joins values, the source holds several entries; their conditions need not be identical. Equal values may be shown once. Hit rate of the full screen: of about 5,700 compounds, about 85 (1%) were called active. Rule as the data show it: active = p53-positive nuclei above about 36% (passing the limit was not always enough); inactive = the rest. The entries come from a sample that favours actives as a whole.
How the values were obtained:
[1] = nuclear p53 accumulation, HPV+ cells – imaging, p53-positive nuclei imaging, 24 h, 48 h (AID 1508601); settings: 24/48 h
[2] = target: Cellular tumor antigen p53 (Homo sapiens) (UniProt P04637); test: as above; settings: 24/48 h, stronger effect = higher value
[3] = measured here: cell number at 24 h, Library stock concentration: 80 uM
[4] = measured here: cell number at 24 h, Library stock concentration: 400 uM
[5] = measured here: cell number at 24 h, Library stock concentration: 2 mM
[6] = measured here: cell number at 24 h, Library stock concentration: 10 mM
[7] = measured here: cell number at 48 h, Library stock concentration: 80 uM
[8] = measured here: cell number at 48 h, Library stock concentration: 400 uM
[9] = measured here: cell number at 48 h, Library stock concentration: 2 mM
[10] = measured here: cell number at 48 h, Library stock concentration: 10 mM
[11] = Library stock concentration: 80 uM
[12] = Library stock concentration: 400 uM
[13] = Library stock concentration: 2 mM
[14] = Library stock concentration: 10 mM
[15] = measured here: p53 positive nuclei at 24 h, Library stock concentration: 80 uM
[16] = measured here: p53 positive nuclei at 24 h, Library stock concentration: 400 uM
[17] = measured here: p53 positive nuclei at 24 h, Library stock concentration: 2 mM
[18] = measured here: p53 positive nuclei at 24 h, Library stock concentration: 10 mM
[19] = measured here: cell number at 24 h, Library stock concentration: 3.33 mM
[20] = measured here: cell number at 48 h, Library stock concentration: 3.33 mM
[21] = Library stock concentration: 3.33 mM
[22] = measured here: p53 positive nuclei at 24 h, Library stock concentration: 3.33 mM
[23] = measured here: cell number at 24 h, concentration not given here
[24] = measured here: cell number at 48 h, concentration not given here
[25] = measured here: p53 positive nuclei at 24 h, concentration not given here

Sequence of Cellular tumor antigen p53 (Homo sapiens) (P04637 whole entry, looked up): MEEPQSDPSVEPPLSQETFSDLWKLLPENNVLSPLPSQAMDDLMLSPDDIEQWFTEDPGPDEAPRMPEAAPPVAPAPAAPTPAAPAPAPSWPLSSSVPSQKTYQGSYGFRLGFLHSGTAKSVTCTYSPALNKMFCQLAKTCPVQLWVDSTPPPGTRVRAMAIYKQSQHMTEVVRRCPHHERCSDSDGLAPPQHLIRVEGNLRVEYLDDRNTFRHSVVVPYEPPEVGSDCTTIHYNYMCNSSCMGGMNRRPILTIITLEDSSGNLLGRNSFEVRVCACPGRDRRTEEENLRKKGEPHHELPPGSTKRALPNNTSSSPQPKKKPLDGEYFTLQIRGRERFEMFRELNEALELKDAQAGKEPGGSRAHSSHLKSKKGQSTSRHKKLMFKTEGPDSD

COC(=O)c1c(NC(=O)CC2SC(=N)NC2=O)sc(C)c1C (configuration not stated)
nuclei count, normalised [1, 3]: 98.4% | nuclei count, normalised [1, 4]: 104% | nuclei count, normalised [1, 5]: 101% | nuclei count, normalised [1, 6]: 101% | nuclei count, normalised [1, 7]: 108% | nuclei count, normalised [1, 8]: 108% | nuclei count, normalised [1, 9]: 106% | nuclei count, normalised [1, 10]: 99.8% | p53-positive nuclei, normalised [2, 11]: -0.137% (inactive) | p53-positive nuclei, normalised [2, 12]: -0.126% (inactive) | p53-positive nuclei, normalised [2, 13]: -0.195% (inactive) | p53-positive nuclei, normalised [2, 14]: -0.114% (inactive) | p53-positive nuclei, normalised [2, 15]: -0.000422% | p53-positive nuclei, normalised [2, 16]: -0.116% | p53-positive nuclei, normalised [2, 17]: -0.00728% | p53-positive nuclei, normalised [2, 18]: -0.004%

C[C@]1(C(=O)Nc2ccc(F)nc2)CCCN1c1nc(Nc2cc(C3CC3)[nH]n2)c2cccn2n1
nuclei count, normalised [1, 19]: 46.1% | nuclei count, normalised [1, 20]: 30.3% | p53-positive nuclei, normalised [2, 21]: -0.488% (inactive) | p53-positive nuclei, normalised [2, 22]: -0.0691%

CN1CCN(c2ccc(Nc3c4ccccc4nc4ccccc34)cc2)CC1
nuclei count, normalised ([1]; measured here: cell number at 24 h, Library stock concentration: 46 uM): 95.9% | nuclei count, normalised [1, 3]: 110% | nuclei count, normalised ([1]; measured here: cell number at 24 h, Library stock concentration: 278 uM): 90.1% | nuclei count, normalised [1, 4]: 95.8% | nuclei count, normalised ([1]; measured here: cell number at 24 h, Library stock concentration: 1.67 mM): 79.3% | nuclei count, normalised [1, 5]: 52.3% | nuclei count, normalised [1, 6]: 32.6% and 36.6% | nuclei count, normalised ([1]; measured here: cell number at 48 h, Library stock concentration: 46 uM): 96.2% | nuclei count, normalised [1, 7]: 109% | nuclei count, normalised ([1]; measured here: cell number at 48 h, Library stock concentration: 278 uM): 93.5% | nuclei count, normalised [1, 8]: 103% | nuclei count, normalised ([1]; measured here: cell number at 48 h, Library stock concentration: 1.67 mM): 81% | nuclei count, normalised [1, 9]: 48.7% | nuclei count, normalised [1, 10]: 18.8% and 22% | p53-positive nuclei, normalised ([2]; Library stock concentration: 46 uM): -0.136% (inactive) | p53-positive nuclei, normalised [2, 11]: -0.131% (inactive) | p53-positive nuclei, normalised ([2]; Library stock concentration: 278 uM): -0.255% (inactive) | p53-positive nuclei, normalised [2, 12]: -0.231% (inactive) | p53-positive nuclei, normalised ([2]; Library stock concentration: 1.67 mM): -0.00204% (inactive) | p53-positive nuclei, normalised [2, 13]: 5.16% (inactive) | p53-positive nuclei, normalised [2, 14]: 53.2% (active) and 55.4% (active) | p53-positive nuclei, normalised ([2]; measured here: p53 positive nuclei at 24 h, Library stock concentration: 46 uM): -0.145% | p53-positive nuclei, normalised [2, 15]: -0.0662% | p53-positive nuclei, normalised ([2]; measured here: p53 positive nuclei at 24 h, Library stock concentration: 278 uM): -0.137% | p53-positive nuclei, normalised [2, 16]: -0.059% | p53-positive nuclei, normalised ([2]; measured here: p53 positive nuclei at 24 h, Library stock concentration: 1.67 mM): 0.126% | p53-positive nuclei, normalised [2, 17]: 13.1% | p53-positive nuclei, normalised [2, 18]: 88.3% and 79.2%

C=CC(=O)Nc1cccc(Oc2nc(Nc3ccc(N4CCN(C)CC4)cc3)ncc2Cl)c1
nuclei count, normalised [1, 19]: 64.1% | nuclei count, normalised [1, 20]: 64.3% | p53-positive nuclei, normalised [2, 21]: -0.197% (inactive) | p53-positive nuclei, normalised [2, 22]: -0.375%

CNC(=O)c1nn(C)c2c1C(C)(C)Cc1cnc(Nc3ccc(N4CCN(C)CC4)cc3)nc1-2
nuclei count, normalised [1, 19]: 62.7% | nuclei count, normalised [1, 20]: 44% | p53-positive nuclei, normalised [2, 21]: 0.155% (inactive) | p53-positive nuclei, normalised [2, 22]: 0.144%

O=C1CN(c2ncnc3sccc23)CCN1Cc1ccc(F)cc1
nuclei count, normalised [1, 23]: 108% | nuclei count, normalised [1, 24]: 111% | p53-positive nuclei, normalised ([2]; concentration not given here): -0.087% (inactive) | p53-positive nuclei, normalised [2, 25]: -0.23%

CC=CCC(C)C(O)C1C(=O)NC(CC)C(=O)N(C)CC(=O)N(C)C(CC(C)C)C(=O)NC(C(C)C)C(=O)N(C)C(CC(C)C)C(=O)NC(C)C(=O)NC(C)C(=O)N(C)C(CC(C)C)C(=O)N(C)C(CC(C)C)C(=O)N(C)C(C(C)C)C(=O)N1C (configuration not stated)
nuclei count, normalised [1, 19]: 114% and 120% | nuclei count, normalised [1, 20]: 120% and 121% | p53-positive nuclei, normalised [2, 21]: -0.306% (inactive) and -0.666% (inactive) | p53-positive nuclei, normalised [2, 22]: -0.452% and -0.338%

Cc1ncc(-c2ccnc(Nc3ccc(S(C)(=O)=O)cc3)n2)n1C(C)C
nuclei count, normalised [1, 3]: 104% and 73.6% | nuclei count, normalised [1, 4]: 100% and 83.3% | nuclei count, normalised [1, 5]: 54.9% and 60.1% | nuclei count, normalised [1, 19]: 46.1% | nuclei count, normalised [1, 6]: 36.9% and 37.6% | nuclei count, normalised [1, 7]: 105% and 49.6% | nuclei count, normalised [1, 8]: 89.2% and 61.2% | nuclei count, normalised [1, 9]: 24.1% and 33.6% | nuclei count, normalised [1, 20]: 23% | nuclei count, normalised [1, 10]: 21.8% and 24.6% | p53-positive nuclei, normalised [2, 11]: 0.106% (inactive) and 10.7% (inactive) | p53-positive nuclei, normalised [2, 12]: 0.447% (inactive) and 4.11% (inactive) | p53-positive nuclei, normalised [2, 13]: 57.6% (inactive) and 42.9% (inactive) | p53-positive nuclei, normalised [2, 21]: 60.3% (active) | p53-positive nuclei, normalised [2, 14]: 50.8% (inactive) and 49.9% (inactive) | p53-positive nuclei, normalised [2, 15]: 0.00746% and 0.944% | p53-positive nuclei, normalised [2, 16]: 0.0769% and 0.14% | p53-positive nuclei, normalised [2, 17]: 34.6% and 11.8% | p53-positive nuclei, normalised [2, 22]: 32.5% | p53-positive nuclei, normalised [2, 18]: 15.1% and 13.6%

Cc1nn(C)c(C)c1-c1ccnc(NCC(C)Oc2cccnc2)n1 (configuration not stated)
nuclei count, normalised [1, 23]: 103% | nuclei count, normalised [1, 24]: 101% | p53-positive nuclei, normalised ([2]; concentration not given here): -0.151% (inactive) | p53-positive nuclei, normalised [2, 25]: -0.079%

COc1cc(-c2cccc(C)c2C)nc(N)n1
nuclei count, normalised [1, 23]: 87.1% | nuclei count, normalised [1, 24]: 74.8% | p53-positive nuclei, normalised ([2]; concentration not given here): 0.587% (inactive) | p53-positive nuclei, normalised [2, 25]: 0.226%

From PubChem BioAssay AID1508601 (ICCB-Longwood Screening Facility, Harvard Medical School, 2020)
